{
  "source": "the supplement of paper PMC11402862",
  "experiment_in_all_cases": "luciferase reporter transactivation, fold of solvent control; higher = stronger receptor activation",
  "settings_in_all_cases": "HEK293T, exposure time: 24 h",
  "key": {"[1]": {"system": "CAR LBD (GAL4 fusion)", "outline": "(§1)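 Using TransIT-LT1, HEK293T cells at 2 × 10^4 cells/well were transiently given a GAL4 fusion of one human nuclear receptor ligand-binding domain together with a GAL4-(UAS)5-TK firefly luciferase reporter and a Renilla luciferase plasmid. The cells then spent 24 h with compound at 1 to 500 µM in DMEM with 0.5% DMSO. Each transactivation value is the mean over biological replicates of the firefly/Renilla luciferase ratio, expressed as fold of solvent control.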"}, "[2]": {"system": "LXRalpha LBD (GAL4 fusion)", "outline": "as §1"}, "[3]": {"system": "PPARdelta LBD (GAL4 fusion)", "outline": "as §1"}, "[4]": {"target": "PXR LBD (GAL4 fusion) (UniProt O75469)", "sequence (O75469 whole entry, looked up, the tested form may be a part)": "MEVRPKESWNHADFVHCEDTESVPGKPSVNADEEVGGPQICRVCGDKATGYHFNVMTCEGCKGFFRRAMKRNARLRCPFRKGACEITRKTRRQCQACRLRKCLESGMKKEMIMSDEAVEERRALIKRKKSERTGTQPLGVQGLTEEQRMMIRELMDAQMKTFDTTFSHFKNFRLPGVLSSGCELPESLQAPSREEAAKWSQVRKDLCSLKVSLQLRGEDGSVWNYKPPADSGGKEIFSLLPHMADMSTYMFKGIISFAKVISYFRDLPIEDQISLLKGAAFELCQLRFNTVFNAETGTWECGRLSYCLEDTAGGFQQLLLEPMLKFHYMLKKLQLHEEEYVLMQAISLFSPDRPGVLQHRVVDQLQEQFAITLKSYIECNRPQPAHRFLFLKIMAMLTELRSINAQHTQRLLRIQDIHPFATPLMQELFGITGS", "outline": "as §1"}, "[5]": {"system": "RARalpha (GAL4 fusion)", "outline": "as §1"}},
  "data": [
    {"compound": "NS(=O)(=O)C(F)(F)C(F)(F)C(F)(F)C(F)(F)C(F)(F)C(F)(F)C(F)(F)C(F)(F)F", "note": "[perfluorooctane sulfonamide]", "values": [
      {"measurement": "luciferase reporter transactivation", "setting": "[1]; concentration: 1 µM", "value": 1.08},
      {"measurement": "luciferase reporter transactivation", "setting": "[1]; concentration: 2.5 µM", "value": 1.29},
      {"measurement": "luciferase reporter transactivation", "setting": "[1]; concentration: 5 µM", "value": 1.18},
      {"measurement": "luciferase reporter transactivation", "setting": "[1]; concentration: 10 µM", "value": 1.06},
      {"measurement": "luciferase reporter transactivation", "setting": "[1]; concentration: 100 µM", "value": 0.995},
      {"measurement": "luciferase reporter transactivation", "setting": "[2]; concentration: 1 µM", "value": 1.05},
      {"measurement": "luciferase reporter transactivation", "setting": "[2]; concentration: 2.5 µM", "value": 0.997},
      {"measurement": "luciferase reporter transactivation", "setting": "[2]; concentration: 5 µM", "value": 1.08},
      {"measurement": "luciferase reporter transactivation", "setting": "[2]; concentration: 10 µM", "value": 1.03},
      {"measurement": "luciferase reporter transactivation", "setting": "[2]; concentration: 100 µM", "value": 1.09},
      {"measurement": "luciferase reporter transactivation", "setting": "[3]; concentration: 1 µM", "value": 1.15},
      {"measurement": "luciferase reporter transactivation", "setting": "[3]; concentration: 2.5 µM", "value": 1.03},
      {"measurement": "luciferase reporter transactivation", "setting": "[3]; concentration: 5 µM", "value": 0.974},
      {"measurement": "luciferase reporter transactivation", "setting": "[3]; concentration: 10 µM", "value": 0.826},
      {"measurement": "luciferase reporter transactivation", "setting": "[3]; concentration: 100 µM", "value": 0.935},
      {"measurement": "luciferase reporter transactivation", "setting": "[4]; concentration: 1 µM", "value": 0.779},
      {"measurement": "luciferase reporter transactivation", "setting": "[4]; concentration: 2.5 µM", "value": 0.819},
      {"measurement": "luciferase reporter transactivation", "setting": "[4]; concentration: 5 µM", "value": 0.699},
      {"measurement": "luciferase reporter transactivation", "setting": "[4]; concentration: 10 µM", "value": 0.703},
      {"measurement": "luciferase reporter transactivation", "setting": "[4]; concentration: 100 µM", "value": 0.74},
      {"measurement": "luciferase reporter transactivation", "setting": "[5]; concentration: 1 µM", "value": 1.02},
      {"measurement": "luciferase reporter transactivation", "setting": "[5]; concentration: 2.5 µM", "value": 0.969},
      {"measurement": "luciferase reporter transactivation", "setting": "[5]; concentration: 5 µM", "value": 1.32},
      {"measurement": "luciferase reporter transactivation", "setting": "[5]; concentration: 10 µM", "value": 1.47},
      {"measurement": "luciferase reporter transactivation", "setting": "[5]; concentration: 100 µM", "value": 1.71}
    ]},
    {"compound": "O=C(O)C(F)(F)C(F)(F)F", "note": "[perfluoropropanoic acid]", "values": [
      {"measurement": "luciferase reporter transactivation", "setting": "[1]; concentration: 1 µM", "value": 0.94},
      {"measurement": "luciferase reporter transactivation", "setting": "[1]; concentration: 5 µM", "value": 0.855},
      {"measurement": "luciferase reporter transactivation", "setting": "[1]; concentration: 10 µM", "value": 0.923},
      {"measurement": "luciferase reporter transactivation", "setting": "[1]; concentration: 25 µM", "value": 0.983},
      {"measurement": "luciferase reporter transactivation", "setting": "[1]; concentration: 50 µM", "value": 1.12},
      {"measurement": "luciferase reporter transactivation", "setting": "[1]; concentration: 100 µM", "value": 1.11},
      {"measurement": "luciferase reporter transactivation", "setting": "[1]; concentration: 250 µM", "value": 1.15},
      {"measurement": "luciferase reporter transactivation", "setting": "[1]; concentration: 500 µM", "value": 1.31},
      {"measurement": "luciferase reporter transactivation", "setting": "[2]; concentration: 1 µM", "value": 0.9},
      {"measurement": "luciferase reporter transactivation", "setting": "[2]; concentration: 5 µM", "value": 0.907},
      {"measurement": "luciferase reporter transactivation", "setting": "[2]; concentration: 10 µM", "value": 0.949},
      {"measurement": "luciferase reporter transactivation", "setting": "[2]; concentration: 25 µM", "value": 0.933},
      {"measurement": "luciferase reporter transactivation", "setting": "[2]; concentration: 50 µM", "value": 1},
      {"measurement": "luciferase reporter transactivation", "setting": "[2]; concentration: 100 µM", "value": 0.953},
      {"measurement": "luciferase reporter transactivation", "setting": "[2]; concentration: 250 µM", "value": 0.94},
      {"measurement": "luciferase reporter transactivation", "setting": "[2]; concentration: 500 µM", "value": 0.97},
      {"measurement": "luciferase reporter transactivation", "setting": "[3]; concentration: 1 µM", "value": 0.959},
      {"measurement": "luciferase reporter transactivation", "setting": "[3]; concentration: 5 µM", "value": 1.14},
      {"measurement": "luciferase reporter transactivation", "setting": "[3]; concentration: 10 µM", "value": 1.27},
      {"measurement": "luciferase reporter transactivation", "setting": "[3]; concentration: 25 µM", "value": 1.2},
      {"measurement": "luciferase reporter transactivation", "setting": "[3]; concentration: 50 µM", "value": 1.26},
      {"measurement": "luciferase reporter transactivation", "setting": "[3]; concentration: 100 µM", "value": 1.21},
      {"measurement": "luciferase reporter transactivation", "setting": "[3]; concentration: 250 µM", "value": 1.22},
      {"measurement": "luciferase reporter transactivation", "setting": "[3]; concentration: 500 µM", "value": 1.31},
      {"measurement": "luciferase reporter transactivation", "setting": "[4]; concentration: 1 µM", "value": 0.362},
      {"measurement": "luciferase reporter transactivation", "setting": "[4]; concentration: 5 µM", "value": 0.532},
      {"measurement": "luciferase reporter transactivation", "setting": "[4]; concentration: 10 µM", "value": 0.495},
      {"measurement": "luciferase reporter transactivation", "setting": "[4]; concentration: 25 µM", "value": 0.632},
      {"measurement": "luciferase reporter transactivation", "setting": "[4]; concentration: 50 µM", "value": 0.626},
      {"measurement": "luciferase reporter transactivation", "setting": "[4]; concentration: 100 µM", "value": 0.695},
      {"measurement": "luciferase reporter transactivation", "setting": "[4]; concentration: 250 µM", "value": 0.601},
      {"measurement": "luciferase reporter transactivation", "setting": "[4]; concentration: 500 µM", "value": 0.727},
      {"measurement": "luciferase reporter transactivation", "setting": "[5]; concentration: 1 µM", "value": 0.332},
      {"measurement": "luciferase reporter transactivation", "setting": "[5]; concentration: 5 µM", "value": 0.321},
      {"measurement": "luciferase reporter transactivation", "setting": "[5]; concentration: 10 µM", "value": 0.367},
      {"measurement": "luciferase reporter transactivation", "setting": "[5]; concentration: 25 µM", "value": 0.387},
      {"measurement": "luciferase reporter transactivation", "setting": "[5]; concentration: 50 µM", "value": 0.632},
      {"measurement": "luciferase reporter transactivation", "setting": "[5]; concentration: 100 µM", "value": 0.652},
      {"measurement": "luciferase reporter transactivation", "setting": "[5]; concentration: 250 µM", "value": 0.977},
      {"measurement": "luciferase reporter transactivation", "setting": "[5]; concentration: 500 µM", "value": 0.946}
    ]}
  ]
}
